HCV inhibitor – qHTS Assay for Inhibitors of Hepatitis C Virus (HCV) | 340,000 compounds, 3.4% hits | Huh7.5.1 HCVcc-Cre infection, luciferase reporter, 44 h | Potency, µM (series often up to 41.8 µM), for inactives: top-dose activity change, negative = inhibition, actives largely listed as inhibitors; also: potency is read from the fitted curve at half-maximal effect
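After 44 h co-culture of compound, cells and HCVcc-Cre (~0.5 moi), substrate is added for 15 min at room temperature and luciferase measured over 15 sec. Cells were seeded at 1,000/well and pre-cultured 4 h.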
Pf growth 48h – Primary qHTS for delayed death inhibitors of the malarial parasite plastid, 48 hour incubation; Potency, µM (highest dose often 28.7 µM), without a hit: at the top dose activity change, negative = inhibition, actives largely listed as inhibitors; P. falciparum luciferase growth in erythrocytes, 48 h; 310,000 compounds, 5.9% hits; also: potency is read from the fitted curve at half-maximal effect
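Compounds are pin-transferred into medium, infected erythrocytes (2% hematocrit, 0.1% parasitemia final) are added, and plates sit one parasite generation at 37 C in 5% CO2. Detection reagent is then added and luminescence measured.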
HCMV inh – qHTS Assay for inhibitors of the human cytomegalovirus (HCMV); HFF cells, HCMV-luciferase reporter, 72 h; hits give low values; AID 1259415, 2018; activity change, negative = inhibition, % at 57.5 µM; 410,000 compounds, 4.5% hits; in the data active = activity change below about -60%; inconclusive = no clear call, values can overlap the other calls; inactive = above about -39%
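Screen run at 2 compound doses on HFFs infected with reporter HCMV, MOI 1 PFU/cell. Luciferase activity from cell lysates at 72 h post infection gave inhibition relative to buffer-only and Salinomycin wells.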
Lassa entry inh – qHTS for Inhibitors of binding or entry into cells for Lassa Virus | Lassa virus pseudotype entry inhibition, cell reporter | 300,000 compounds, 1.2% hits | Potency, µM (highest dose often 37.9 µM), for the others: at the top dose activity change, negative = inhibition, usual class: inhibitors; calls by dose curve; tested in HEK293 cells; also: potency is read from the fitted curve at half-maximal effect; nearly all actives have a fitted effect of over 50% in size
MARV entry inh – qHTS for inhibitors of binding or entry into cells for Marburg Virus. AID 540276, 2011. 300,000 compounds, 1.8% hits. Marburg virus pseudotyped entry inhibition, cell reporter. Potency, µM (titrated, usually from 37.8 µM), inactives show top-dose activity change, negative = inhibition, hits mostly inhibitors; calls by dose curve; tested in HEK293 cells; also: potency is read from the fitted curve at half-maximal effect
Pf growth 96h – Primary qHTS for delayed death inhibitors of the malarial parasite plastid, 96 hour incubation; P. falciparum luciferase reporter growth, 96 h; Potency, µM (top dose mostly 28.7 µM), inactives show top-dose activity change, negative = inhibition, actives largely listed as inhibitors; 320,000 compounds, 6.9% hits; AID 504834, 2011; also: potency is read from the fitted curve at half-maximal effect
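Infected RBCs, 2% Hct / 0.05% parasitemia final; luciferase-reporter P. falciparum; cpd 96 h, 37 C, 5% CO2; luciferase detection reagent; luminescence.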
* = called active by the depositor; i = inactive; ? = inconclusive; / = no result given; [ ] = dose if it differs, or a comment. Only some compounds are listed: those with a hit (about 14% of all), similar ones and a draw of the others. Unless noted, calls follow the shape of the dose curve; as a rule, active = well fitted inhibition curve with a large enough effect; inconclusive = small, poorly fitted or top-dose-only effect, or another doubt; inactive = no such curve, though single readings can be large or run the other way. % is scaled to controls: 0 for no effect and ±100 for the full control effect.

SMILES	HCV inhibitor	Pf growth 48h	HCMV inh	Lassa entry inh	MARV entry inh	Pf growth 96h
O=C(O)c1cc(-c2cccnc2)nc2ccc(Br)cc12	16%	17%	-3	/	/	38%
Cc1cc(C(C)(C)C)cc(C)c1S(=O)(=O)N1CCN(C(=O)c2cc([N+](=O)[O-])c[nH]c2=O)CC1	12%	?	-64*	?	-3%[46.1 µM]	?
CC(C(O)c1ccc(O)cc1)N1CCC(Cc2ccccc2)CC1 (stereo not given)	?	2.1µM*	?	23µM*	21µM*	?
Cc1c(C(=O)c2ccccc2)oc2ccc3ccccc3c12	?	270%	104	?	?	i
Cc1ccc(OCc2cc(C(=O)N(C)Cc3cnn(-c4ccccc4C)c3)no2)cn1	11µM*	7%	-26	7.9µM*	?	?
O=C(Cn1ncc2c3ccccc3n(Cc3cccc(Cl)c3)c2c1=O)NC1CCCCCC1	/	/	12	6%[46.1 µM]	-9%[46.1 µM]	/
CC(C)CNC(=O)C1(C)CCCN1C(=O)C(C)(C)Oc1ccc(Cl)cc1 (stereo not given)	/	/	39	/	/	/
COc1ccccc1Nc1nc(N)nc(CCl)n1	4.5µM*	?	?	?	-5%[46.1 µM]	-10%
CCN1C(=NCC2CC2)N[C@@H](c2cccc(C(F)(F)F)c2)C(C(=O)OC)=C1C	?	?	/	/	/	12µM*
O=C(Nc1cccc(Cl)c1)C1C2CCC3C(CCC21)C3(Cl)Cl (stereo not given)	?	9.3µM*	-10	?	?	?
CC1=CC(O)C(O)C2(C)C1CC1OC(=O)C(O)C3C(C)C(O)C4(O)OCC13C42 (stereo not given)	13%	/	/	?	?	/
CC(C)c1ccc(C2c3[nH]c4ccccc4c3C[C@H]3C(=O)N(c4ccccc4C(=O)N4CCC(C(=O)O)CC4)C(=O)N23)cc1 (stereo not given in full)	6%	1.7µM*	-2	/	/	1.5µM*
COc1cccc(NC(=O)CN(C)C(=O)/C=C/c2ccc3ccccc3n2)c1	5%	12µM*	0	-28%	?	?
O=C(Cc1ccccc1)NC(NC(=S)Nc1cc(Cl)ccc1Cl)C(Cl)(Cl)Cl (stereo not given)	-4%	?	-36	-10%	-16%	13%
COc1cc(C(CC(=O)N2CCOCC2)c2c(OC)cc(OC)c3ccc(=O)oc23)cc(OC)c1OC (stereo not given)	?	?	-8	/	/	?
O=C(Nc1ccccc1)C(CCCCN1C(=O)c2ccccc2C1=O)N1C(=O)c2ccccc2C1=O (stereo not given)	18%	/	-24	1%	7%	/
O=C(Cn1ccc2ccccc2c1=O)NCCC(=O)N1CCN(c2cccc(Cl)c2)CC1	-29%	/	-9	-6%	?	7.4µM*
Cc1ccc2nc(C)c3c(c2c1)OC(C(C)(Cl)Br)C3 (stereo not given)	7.1µM*	13µM*	-20	?	-23%[46.1 µM]	?
CN1CCC(OC(c2ccccc2)c2ccc(Cl)cc2)C1 (stereo not given)	?	/	-38	?	7.1µM*	/
COc1ccc(C(O)(c2ccccc2OC)C(CN2CCOCC2)c2ccccc2)cc1 (stereo not given)	?	?	-26	/	11µM*	30%
Cc1cccc(/C=C2/Sc3ccc(C(=O)NCCN4CCCC4)cc3NC2=O)c1	?	?	?	/	/	2%
Cc1ccc(Cn2c(C)c(CNCc3ccc(OC(C)C)cc3)c(C(=O)O)c2C)cc1	/	/	19	-11%[46.1 µM]	?	/
O=C1COC(c2ccccc2O)=NN1CCCl	/	/	-23	/	/	/
Oc1ccc(C2C(c3ccccc3)=NN=C(c3ccc(Cl)cc3)N2O)c(O)c1 (stereo not given)	?	?	2	-4%	18%	2.6µM*
CCc1cc(-c2n[nH]c(C)c2-c2nc3ccccc3n2C)c(O)c(CN2CCN(C)CC2)c1O	?	12µM*	-10	-10%	?	-25%
SMILES	HCV inhibitor	Pf growth 48h	HCMV inh	Lassa entry inh	MARV entry inh	Pf growth 96h
Cc1ccc(CCNS(=O)(=O)c2c(C)nc3sc(C)c(C)n3c2=O)cc1	/	/	2	27%[46.1 µM]	/	/
CC(C)(C)NC(=O)CN(C(=O)c1snc(C(=O)NC2CCCCC2)c1N)c1ccc(F)cc1	-5%	7.4µM*	-9	?	?	?
Fc1ccc(/C=N/Nc2nc3ccccc3[nH]2)cc1F	?	0.66µM*	36	/	/	0.52µM*
COc1ccc(-c2nc3scc(CCNC(=O)Cc4ccc(F)cc4)n3n2)cc1	/	/	-9	11%[46.1 µM]	/	/
O=C(c1ccccc1)N1CCN(CCc2ccccn2)CC1	31%	2%	-17	13%	-12%[46.1 µM]	7%
COc1ccc(OC)c(NC(=O)Nc2nc(C(C)N)cs2)c1 (stereo not given)	/	/	-7	/	/	/
CCOc1ccc(S(=O)(=O)c2c(C(=O)c3ccccc3)cnc3cc4c(cc23)OCCO4)cc1	2%	?	-76*	-9%	?	?
CC(Oc1ccc(F)cc1Br)c1nc2ccccc2c(=O)[nH]1 (stereo not given)	-2%	9.3µM*	14	19%[46.1 µM]	-7%[46.1 µM]	?
Cc1sc2nc(CN3CCCC3)nc(N3CCN(S(=O)(=O)c4ccccc4)CC3)c2c1C	-3%	10µM*	-29	/	/	4.7µM*
CC12CC3(C)CC(C)(C1)CC(C(=O)NCc1cccnc1)(C2)C3	11%	-17%	5	-15%	-2%	12µM*
Cc1ccc(NC(=O)CSc2nc3ccccc3nc2N2CCOCC2)cc1	?	-9%	-33	?	?	?
COc1cccc(-c2cc(C(F)(F)F)n3nc(-c4ccc(C)cc4)cc3n2)c1	/	/	1	1%[46.1 µM]	28%[46.1 µM]	/
CN(C)c1nnnn1-c1ccc(Cl)cc1Cl	23%	-13%	-26	-3%	-8%[46.1 µM]	2%
CCn1c2ccccc2c2cc(/C=N/NC(=O)c3ccncc3)ccc21	?	24%	6	5.6µM*	?	0%
COc1cccc([C@H]2C(C(=O)c3cccs3)=C(O)C(=O)N2c2cc(C)on2)c1	/	/	/	/	13%	/
COc1ccc(NC(=O)CSC2=Nc3ccccc3C3=NC(CC(=O)NCCc4ccccc4)C(=O)N23)cc1 (stereo not given)	/	/	56	13%[46.1 µM]	/	/
COc1ccc(C(=O)NCCc2csc(-c3ccc(Cl)cc3)n2)c(OC)c1	/	/	-16	-16%[46.1 µM]	/	/
CNC(=O)N(C1=NCC(C)(C)S1)c1ccc(F)c(Cl)c1	-3%	/	42	/	/	7.4µM*
O=C(c1ccc(S(=O)(=O)Cc2ccccc2Cl)c([N+](=O)[O-])c1)N1CCOCC1	-13%	?	-69*	?	?	8%
CCN(CC)CCC[C@H](C)Nc1ccnc2cc(Cl)ccc12	/	0.048µM*	/	/	?	0.043µM*
Cc1ccc(C(=O)c2oc3ccccc3c2NC(=O)COc2ccccc2Cl)cc1	/	/	1	17%[46.1 µM]	-18%[46.1 µM]	/
COC(=O)Cn1c(C2CC(=O)N(c3c(C)cccc3C)C2)nc2ccccc21 (stereo not given)	/	/	3	10%[46.1 µM]	6%[46.1 µM]	/

Compound activity deposited in PubChem by National Center for Advancing Translational Sciences (NCATS).
